Assay outcomes from PubChem BioAssay.
PrP 5UTR inh: inhibition of PrP 5' UTR reporter expression; inhibition, % (no concentration beside the values); 340,000 tested, 0.35% active; cell-based PrP 5' UTR mRNA reporter, plate reader; in the data active = inhibition above about 52%
Sa ugtP lethal: kills S. aureus RN4220 lacking UgtP; AID 1259309; growth inhibition, % (no concentration beside the values); 330,000 tested, 0.54% active; S. aureus RN4220 ugtP deletion, OD600 growth, 16 h; in the data active = growth inhibition above about 68%
PfHsp40 yeast: compounds rescuing yeast from Plasmodium falciparum HSP40 toxicity; S. cerevisiae expressing PfHsp40, growth rescue, ATP luminescence; growth rescue, % at 12.5 µM; 340,000 tested, 0.68% active; AID 504582; in the data active = growth rescue above about 28%, passing the limit was not always enough;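 note: yeast W303a lacking pdr1 and pdr3 grown in galactose medium; growth measured after three days at 30 °C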
PrPC surface inh: reduces human prion protein on the cell surface; P04156; 370,000 tested, 0.43% active; inhibition, % at 13.8 µM; cell surface PrPC, TR-FRET read-out; in the data active = inhibition above about 24%
CCHF vOTU inh-1: blocks the CCHF virus ovarian tumor domain protease | CCHFV vOTU protease, Pep-AMC fluorescence | inhibition, % at 11.5 µM | 370,000 tested, 0.55% active
RN4220 kill: kills Staphylococcus aureus RN4220; 330,000 tested, 0.33% active; S. aureus RN4220 growth, OD600, 16 h; inhibition, % (no concentration beside the values); AID 1259311; in the data active = inhibition above about 85%
CCHF vOTU inh-2: confirmation of CCHF virus vOTU protease inhibitors; inhibition, % at 11.5 µM; AID 686976; 1,900 tested, 17% active; Recombinant CCHFV vOTU, Pep-AMC fluorescence; shares compounds with CCHF vOTU inh-1
Numbers stand for hits; n = inactive; u = inconclusive; x = no result shown. A selection: hits, their analogues and other compounds. The true share with any hit is near 2.1%. Cut-off read from the data, not from the text of the source, unless noted: active = inhibition above about 30%; inactive = the rest.

SMILES | PrP 5UTR inh | Sa ugtP lethal | PfHsp40 yeast | PrPC surface inh | CCHF vOTU inh-1 | RN4220 kill | CCHF vOTU inh-2
Cc1cnc(C=NNC(N)=S)c2cccc(N)c12 | n | x | n | n | 44.6 | x | 73.2
O=C(NCCc1ccccc1Cl)[C@@H]1CCCN1C(=O)[C@@H](NS(=O)(=O)c1ccc(F)cc1F)C1CCCCC1 | x | x | x | n | 34 | x | n
OC(Cn1cncn1)c1ccc(Cl)cc1 (stereo not drawn) | n | n | n | n | n | n | x
NS(=O)(=O)c1ccc(NC2=CC(=O)C(=O)c3ccccc32)cc1 | n | x | n | n | 100 | x | 102
CCC1=C(OC(=O)N(CC)CC)N2C(=O)OC(=NCc3ccccc3)[C@]2(C)C2C1=CCC1C(=O)NC(=O)C12 (stereo partly drawn) | x | n | x | x | x | n | x
CCOC(=O)Nc1ccc(NCc2ccc(F)cc2)nc1N | n | n | n | n | 67.3 | n | n
CC(=NNC(=O)CN1CCN(Cc2ccccc2)CC1)c1ccncc1 | x | n | x | x | x | n | x
CC#CCN1c2ccccc2[C@]23CC(C(=O)OC)N(C(=O)c4ccc(Br)cc4)C2=NC(C(=O)OC)=C(C(=O)OC)C13 (stereo partly drawn) | x | n | x | x | x | n | x
Cc1cc(C)c(C)c(OCC(=O)NCC2CCCO2)c1 (stereo not drawn) | n | n | n | n | 33 | n | n
O=S(=O)(c1ccc2nc(-c3ccco3)c(-c3ccco3)nc2c1)N1CCOCC1 | n | n | n | n | 73 | n | 40
COC(=O)C1=C(C)N(Cc2ccccc2C(F)(F)F)C(=NCc2ccc(C(F)(F)F)cc2)NC1c1cccc(Cl)c1 (stereo not drawn) | x | x | x | n | 36 | x | n
COc1ccc(C(=O)Nc2ccc(NC(=O)C3CCCCC3)nc2)cc1 | n | n | n | n | n | n | x
CCc1ccc(C2CC=C(C(=O)O)C(c3ccc(F)cc3)N2S(=O)(=O)c2ccc(C)cc2)cc1 (stereo not drawn) | x | n | x | x | x | n | x
CC(NC(=O)COc1ccc(C=NNC(=O)CO)cc1)c1ccccc1 (stereo not drawn) | x | n | x | x | x | n | x
Oc1ccc(C=Nc2cccc3ncccc23)c(O)c1 | n | n | n | n | 44.5 | n | n
O=C(NN=C/C(Cl)=C/c1ccccc1)c1ccc2c(c1)OCO2 | x | n | x | x | x | n | x
CCOc1ccc2ccccc2c1C=NNC(=O)c1cc(C)[nH]n1 | x | n | x | x | x | n | x
Cc1cc(C)c2nc(N3C(=O)C(O)=C(C(=O)c4ccco4)C3c3ccc(O)cc3)sc2c1 (stereo not drawn) | n | n | n | n | 34 | n | n
N#Cc1c(-c2ccccc2)nc(SCc2cccc(Cl)c2)[nH]c1=O | n | n | n | n | 32 | n | n
CCOC(=O)c1csc(-n2nc(C)cc2C(F)(F)F)n1 | n | n | n | n | 30.9 | n | n
C(=NNc1nc(N2CCCCC2)nc(N2CCCCC2)n1)c1c[nH]c2ccccc12 | x | n | x | x | x | n | x
Cn1cc(C(=O)c2ccc(Cl)cc2Cl)cc1C(=O)NN=C(N)COc1ccccc1 | x | n | x | x | x | n | x
Cc1ccc(CS(=O)Cc2ccc(C(=O)N3CCN(c4cccc(C)c4C)CC3)o2)cc1 (stereo not drawn) | x | x | x | n | n | x | x
CN(C(=S)Nc1ccc(Oc2ccccc2)cc1)c1ccc(O)cc1 | n | n | n | n | 30 | n | n
CCCC[C@@H]1C=C(C(=O)O)[C@H](c2ccc(Cl)c(Cl)c2)N1S(=O)(=O)c1ccc(C)cc1 | n | n | n | n | 31.6 | n | n
SMILES | PrP 5UTR inh | Sa ugtP lethal | PfHsp40 yeast | PrPC surface inh | CCHF vOTU inh-1 | RN4220 kill | CCHF vOTU inh-2
CCOC(=O)N(CC)c1ccc(C(O)(C(=O)OCC)C(F)(F)F)cc1 (stereo not drawn) | n | n | n | n | 31 | n | n
O=C(O)Cn1c2c(c3ccccc31)CCCC2 | n | x | n | n | 30 | x | n
C=C(C=O)CC1CC(O)[C@]2(C)OC3CC4OC5C[C@]6(C)O[C@]7(C)CCC8OC9C[C@]%10(C)OC%11C(C)=CC(=O)OC%11CC%10OC9CC(C)C8OC7CC6O[C@]5(C)CC5OC5C4OC3CC2O1 (stereo partly drawn) | x | n | x | x | x | n | x
CCNC1=C(Cl)C(=O)c2ccccc2C1=O | n | n | n | n | 53.2 | n | 47.5
Fc1ccccc1-c1ccc(C=NNc2nc3ccccc3[nH]2)o1 | x | n | x | x | x | n | x
CC(=NNC(=S)Nc1cccc(Cl)c1)c1ccccn1 | n | x | u | n | 29.7 | x | n
CN(C(=S)Nc1ccccc1)c1ccccc1 | n | n | n | n | n | n | x
COc1cc2c(c(OC)c1OC)-c1ccc(OC)c(=O)cc1[C@@H](NC(C)=O)CC2 | n | x | n | n | n | x | x
COc1cc(/C=C2\C(=O)N(c3ccccc3)N=C2C)ccc1Oc1ccc([N+](=O)[O-])cc1[N+](=O)[O-] | n | n | n | n | 48 | n | n
O=C(NN=Cc1ccc(Cl)s1)C(O)c1ccccc1 (stereo not drawn) | x | n | x | x | x | n | x
O=C1C[C@@H](O)[C@H](O)c2cccc(O)c21 | x | x | x | n | 45 | x | n
CCCCCCC=Cc1ccc(C2C3C=CCC(C)C3C(=O)N2Cc2ccccc2)c(F)c1 (stereo not drawn) | x | n | x | x | x | n | x
O=C(NCc1ccccc1)C1=C[C@H](C2CCCCC2)C[C@H](OCc2ccc(CO)cc2)O1 | n | x | n | n | n | x | x
O=C(Nc1ccc2c(c1)OCO2)c1ccccn1 | n | n | n | n | n | n | x
O=C(C=Cc1cccc([N+](=O)[O-])c1)N1CCN(C(=O)c2ccco2)CC1 | x | n | x | x | x | n | x
CCc1cccc(NC(=O)CN(C)S(=O)(=O)c2cccc3nsnc23)c1 | n | n | n | n | 36 | n | n
CC1CN(C(C)C)C(=S)N(c2ccccc2)C1=O (stereo not drawn) | n | n | n | n | n | n | x
CCCCOCC1CN(CCCC)S(=O)(=O)c2c(cccc2N(C)S(=O)(=O)c2ccc(C)cc2)O1 (stereo not drawn) | x | x | x | n | 32 | x | n
CC1CCc2c(sc(NC(=O)c3ccco3)c2C(=O)O)C1 (stereo not drawn) | n | n | u | n | 31.6 | n | n
CC(=NNC(=O)CNC(=O)/C=C/c1ccco1)c1ccc(Cl)cc1 | x | n | x | x | x | n | x
Cc1cc(C(F)(F)F)nc(SCc2ccc(C(=O)O)o2)n1 | n | n | n | n | 41 | n | n
COC(=O)NN=C(C)c1ccc(OC(F)F)cc1OC(F)F | x | n | x | x | x | n | x
COc1ccc(S(=O)(=O)NCC(c2ccco2)N2CCc3ccccc3C2)cc1 (stereo not drawn) | n | n | n | n | 35 | n | n
COc1ccccc1C(=O)NCCC(=O)N(Cc1ccco1)Cc1cccs1 | n | n | n | n | n | n | x
CCCCOCCCNC(=O)C[C@H]1C[C@@]2(C(=O)OC)C(=C[C@H](C(C)(C)C)O[C@@H]2C)N(Cc2cccc3ccccc23)C1=O | x | x | x | n | 34.6 | x | n
COc1ccc(C(=O)C2CCCN(C(=O)c3cccc(N4CCCC4=O)c3)C2)cc1OC (stereo not drawn) | n | n | n | n | 34.6 | n | n
N#CC(=C1CCCN1)c1nc2ccccc2c(=O)[nH]1 | x | n | x | x | x | n | x
COc1ccc(Cc2nc(-c3cccs3)no2)cc1OC | n | n | n | n | 30.6 | n | n
